High-throughput results as filed in PubChem.
Most compounds without a hit are left out; they make up all but 4.7% or so of the library.
D3 ag: activates the human D3 dopamine receptor. P35462. D3R DiscoveRx beta-arrestin cells, luminescence, 90 min. max activation, %. hit rate 0.58% among 410,000; in the data active means max activation above about 30%; further: 0% is about no effect
Target sequence (P35462 whole entry, looked up): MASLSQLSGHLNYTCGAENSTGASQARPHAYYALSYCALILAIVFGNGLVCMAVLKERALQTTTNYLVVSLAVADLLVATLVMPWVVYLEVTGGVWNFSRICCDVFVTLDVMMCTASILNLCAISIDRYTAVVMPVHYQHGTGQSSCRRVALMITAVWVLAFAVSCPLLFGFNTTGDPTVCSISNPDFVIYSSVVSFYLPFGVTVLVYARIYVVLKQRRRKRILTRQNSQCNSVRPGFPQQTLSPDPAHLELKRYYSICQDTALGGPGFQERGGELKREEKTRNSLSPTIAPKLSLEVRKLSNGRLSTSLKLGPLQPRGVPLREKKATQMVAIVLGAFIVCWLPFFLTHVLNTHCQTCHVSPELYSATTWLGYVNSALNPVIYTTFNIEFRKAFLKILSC
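Agonist-mode cell screen: cells plated at 1500/well and incubated overnight at 37 °C, then exposed to library compounds for 90 min at 37 °C. Detection reagent was added for 30–60 min at room temperature, and luminescence was read.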
D3 antag: blocks the human D3 dopamine receptor. P35462. D3R cells, DiscoveRx beta-arrestin luminescence, antagonist mode; active compounds read low. max response, negative = inhibition, %. hit rate 2.5% among 360,000. AID 652054; in the data active means max response below about -50%; inconclusive means no clear call, values can overlap the other calls; further: on the % scale 0 is the no-effect control and ±100 the full control effect
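Cells expressing the human receptor were seeded at 1500 cells/well, incubated overnight at 37 degrees C in 5% CO2, then exposed to library compounds with dopamine controls for 90 minutes at 37 degrees C before luminescent detection.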
HepG2 tox-1: HepG2 cytotoxicity, counter-screen for TGF-b inhibitors. HepG2 CAGA-GFP viability, ATP luminescence, 18 h. Potency, µM (highest dose often 46.1 µM), inactives show at the top dose activity change, negative = cytotoxicity, hits mostly cytotoxic. hit rate 0.76% among 410,000. AID 588856; further: potency means the concentration at half of the fitted maximal effect
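HepG2 CAGA-GFP cells (1000/well, DMEM with 1% FBS) received compound, then TGF-beta at 500 pg/mL final, and were incubated 18 hours at 37 degrees C. Viability was read by CellTiter-Glo luminescence. Media-only wells were set as complete cell-killing and DMSO as no toxicity.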
ATXN2 expr inh: inhibitors of ATXN2 expression. HEK-293 ATXN2-luciferase reporter, luminescence, 24 h. Potency, µM (series often up to 57 µM), for the others: at the top dose activity change, negative = inhibition, most hits filed as inhibitors. hit rate 0.72% among 360,000. AID 1745845; further: potency means the concentration at half of the fitted maximal effect; on the % scale 0 is the no-effect control and ±100 the full control effect; nearly all actives have a fitted effect of over 55% in size
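ATXN2-luciferase reporter cells (luciferase flanked by upstream and downstream ATXN2 gene portions) were treated 24 h at 37 °C with compounds at up to 57 uM. SteadyGlo luminescence gave expression; GF-AFC fluorescence gave viability.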
S2 tox: viability counter-screen for ATXN expression inhibitors; Potency, µM (highest dose often 56.7 µM), usual class: cytotoxic; hit rate 0.49% among 400,000; S2 cells (HEK-293 line with an ATXN2-luciferase reporter) viability, CellTiter-Fluor protease fluorescence, 24 h; further: potency means the concentration at half of the fitted maximal effect; nearly all actives have a fitted effect of over 40% in size
TGFb SMAD3 inh: inhibitors of TGF-b signaling | HepG2 CAGA-GFP TGF-b/SMAD3 reporter, GFP fluorescence, 18 h; TGF-beta stimulated, 500 pg/mL final | Potency, µM (titrated, usually from 46.1 µM), for inactives: at the highest dose activity, negative = inhibition, usual class: inhibitors | hit rate 1.2% among 410,000; further: potency means the concentration at half of the fitted maximal effect; on the % scale 0 is the no-effect control and ±100 the full control effect; nearly all actives have a fitted effect of over 65% in size
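HEPG2 CAGA-GFP reporter cells (1000/well, DMEM with 1% FBS) received compounds, then recombinant TGF-beta at 500 pg/mL final for 18 hours at 37 degrees C. Per-cell GFP summed per well was normalised to unstimulated and stimulated DMSO controls before curve fitting.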
TGFb CAGA inh: TGF-b pathway inhibition, cherry-pick retest; shares compounds with TGFb SMAD3 inh; HepG2 CAGA-GFP TGF-b reporter, GFP fluorescence, 18 h; cells stimulated with TGF-beta, 500 pg/mL; Potency, µM (top dose mostly 46.1 µM), for inactives: at the highest dose activity, negative = inhibition, usual class: inhibitors; hit rate 63% among 1,600; AID 720534; further: potency means the concentration at half of the fitted maximal effect; on the % scale 0 is the no-effect control and ±100 the full control effect; nearly all actives have a fitted effect of over 65% in size
HepG2 tox-2: counter-screen for TGF-b inhibitors: cytotoxicity in HepG2 cells. shares compounds with TGFb SMAD3 inh. AID 720535. hit rate 27% among 1,600. Potency, µM (titrated, usually from 46.1 µM), for the others: at the highest dose activity, negative = cytotoxicity, actives largely listed as inhibitors. HepG2 CAGA-GFP viability, ATP luminescence, 18 h; cells stimulated with TGF-beta, 500 pg/mL; further: potency means the concentration at half of the fitted maximal effect; on the % scale 0 is the no-effect control and ±100 the full control effect; nearly all actives have a fitted effect of over 70% in size
CCL64 TGFb inh: blocks TGF-b signaling in CCL64 reporter cells; shares compounds with TGFb SMAD3 inh; CCL64 CAGA-GFP reporter, TGF-b stimulated, GFP fluorescence, 18 h; Potency, µM (titrated, usually from 46.1 µM), for the others: at the highest dose activity, negative = inhibition, hits mostly inhibitors; hit rate 41% among 1,600; AID 720536; further: potency means the concentration at half of the fitted maximal effect; nearly all actives have a fitted effect of over 65% in size
COP TGFb inh: TGF-b inhibition validated with COP promoter. HepG2 COP-GFP TGF-b reporter, GFP fluorescence, 18 h; cells stimulated by added recombinant TGF-beta. hit rate 3% among 1,600. Potency, µM (highest dose often 46.1 µM), for inactives: top-dose activity, negative = inhibition, actives largely listed as inhibitors. shares compounds with TGFb SMAD3 inh; further: potency means the concentration at half of the fitted maximal effect; nearly all actives have a fitted effect of over 70% in size
* hit, by the source's call; ! = a repeat was not active. Unless noted, the call rests on the fitted dose curve; in most records, active means well fitted curve in the direction sought with a large enough effect; inconclusive means small, poorly fitted or top-dose-only effect, or another doubt; inactive means no such curve, though single readings can be large; an effect the other way counts as inactive or inconclusive.

`COc1ccc(-c2nnn(CC(=O)N3CCN(c4ccccc4OC)CC3)n2)cc1` gave D3 ag -8, D3 antag 10, HepG2 tox-1 -25%, ATXN2 expr inh -3%, S2 tox inactive, TGFb SMAD3 inh 3.5µM*, TGFb CAGA inh -17%, HepG2 tox-2 0%, CCL64 TGFb inh inconclusive and COP TGFb inh -4%.
Screening COc1ccc(-n2nc3c(c2NC(=O)C2CC2)CS(=O)C3)cc1 (centres undefined) returned D3 ag 3, D3 antag -13, HepG2 tox-1 -16%, ATXN2 expr inh -1%, S2 tox inactive and TGFb SMAD3 inh 1%.
Screening CCN(CC)C(=O)[C@H]1CC(CC(=O)NCc2cccc(C(F)(F)F)c2)C(=O)N2CCc3c([nH]c4ccccc34)[C@]12C (some centres undefined) returned D3 ag 3, D3 antag 2, HepG2 tox-1 -7%, ATXN2 expr inh inconclusive, TGFb SMAD3 inh 13µM*, TGFb CAGA inh 21µM*, HepG2 tox-2 inconclusive, CCL64 TGFb inh 15µM* and COP TGFb inh 35%.
C=CCn1c(COc2ccccc2F)nnc1SCC(=O)Nc1cc2oc3ccccc3c2cc1OC was read as D3 ag 5, D3 antag 2, HepG2 tox-1 -9%, ATXN2 expr inh -15%, S2 tox inactive, TGFb SMAD3 inh inconclusive, TGFb CAGA inh inconclusive, HepG2 tox-2 -26%, CCL64 TGFb inh inconclusive and COP TGFb inh 15%.
Screening O=C(NC1=C(Nc2ccc(Cl)cc2)C(=O)c2ccccc2C1=O)c1ccccc1 returned D3 ag 2, D3 antag -30, HepG2 tox-1 28µM*, ATXN2 expr inh -10%, S2 tox inconclusive, TGFb SMAD3 inh 8.9µM*, TGFb CAGA inh 15µM*, HepG2 tox-2 21µM*, CCL64 TGFb inh inconclusive and COP TGFb inh -28%.
Screening CC(=O)Nc1ccc2c(c1)Cc1c-2cc(Cl)c(NC(C)=O)c1Cl returned D3 ag 2, D3 antag -9, HepG2 tox-1 7%, ATXN2 expr inh 6%, S2 tox inconclusive and TGFb SMAD3 inh 20%.
Screening COCCCNC(=O)N1[C@H](c2cccs2)[C@@H](C)C(=O)[C@@H](C)[C@@H]1c1cccs1 returned D3 ag -9, HepG2 tox-1 -19%, ATXN2 expr inh -6%, S2 tox inactive and TGFb SMAD3 inh -7%.
For Cc1cccc(/C=C/C(=O)c2ccc([N+](=O)[O-])o2)c1 the results were D3 ag -6, D3 antag -58*, HepG2 tox-1 10µM*, ATXN2 expr inh 10µM*, S2 tox 10µM*, TGFb SMAD3 inh 2.2µM*, TGFb CAGA inh 3.3µM*, HepG2 tox-2 5.2µM*, CCL64 TGFb inh 2.1µM* and COP TGFb inh inconclusive.
CC12CC3(C)CC(C)(C1)CC(C(=O)NCCc1ccc(S(N)(=O)=O)cc1)(C2)C3 was read as D3 ag 1, D3 antag -4, HepG2 tox-1 2%, ATXN2 expr inh 1%, S2 tox inactive and TGFb SMAD3 inh -2%.
`CCCCC[C@H]1CN(CCc2ccccc2)C(=O)[C@@H]1CC(=O)NCc1ccc(OC)cc1` gave D3 ag 15, D3 antag 23, HepG2 tox-1 7.1µM*!, ATXN2 expr inh -28%, S2 tox inactive, TGFb SMAD3 inh 10µM*, TGFb CAGA inh inconclusive, HepG2 tox-2 -27%, CCL64 TGFb inh inconclusive and COP TGFb inh 28%.
`CCOc1ccc(CN(C)CC(O)COC(c2ccc(OC)cc2)c2ccc(OC)cc2)cc1` (centres undefined) gave D3 ag -3, D3 antag -28, HepG2 tox-1 -184%, ATXN2 expr inh -15%, S2 tox inactive and TGFb SMAD3 inh inconclusive.
For COc1ccc2c(C)nc(Nc3nc(-c4ccccc4)cc(=O)[nH]3)nc2c1 the results were D3 ag -3, D3 antag 12, HepG2 tox-1 -59%, ATXN2 expr inh -44%, S2 tox inconclusive, TGFb SMAD3 inh 4µM*, TGFb CAGA inh 2.3µM*, HepG2 tox-2 5.8µM*, CCL64 TGFb inh inconclusive and COP TGFb inh 16%.
Nc1nn(S(=O)(=O)c2ccccc2)cc1-c1ccc([N+](=O)[O-])cc1 was read as D3 ag 3, D3 antag 8, HepG2 tox-1 -19%, ATXN2 expr inh -13%, S2 tox inactive, TGFb SMAD3 inh inconclusive, TGFb CAGA inh 16µM*, HepG2 tox-2 0%, CCL64 TGFb inh -29% and COP TGFb inh -1%.
For O=C(N/N=C/c1cc(Br)cs1)c1c[nH]c2ccccc12 the results were D3 ag -17, D3 antag inconclusive, HepG2 tox-1 -35%, S2 tox inactive and TGFb SMAD3 inh -17%.
`CC(C)N(C(=O)[C@H]1C[C@H](CC(=O)NCC23CC4CC(CC(C4)C2)C3)C(=O)N2CCc3c([nH]c4ccc(Cl)cc34)[C@]12C)C(C)C` gave D3 ag 37*, D3 antag 4, HepG2 tox-1 -76%, ATXN2 expr inh inconclusive, S2 tox inconclusive, TGFb SMAD3 inh 8.9µM*, TGFb CAGA inh 12µM*, HepG2 tox-2 inconclusive, CCL64 TGFb inh 13µM* and COP TGFb inh 53%.
Screening Cc1cc(C)nc(/N=C(\N)Nc2ccc(OCc3ccccc3)cc2)n1 returned D3 ag -5, D3 antag -5, HepG2 tox-1 -24%, ATXN2 expr inh inconclusive, S2 tox inconclusive, TGFb SMAD3 inh 0.25µM*, TGFb CAGA inh 0.18µM*, HepG2 tox-2 inconclusive, CCL64 TGFb inh 18µM* and COP TGFb inh 99%.
COc1ccc(NC(=O)C2CCN(S(=O)(=O)c3ccc4c(c3)NC(=O)C(C)S4)CC2)cc1 (centres undefined) was read as D3 ag 5, D3 antag 1, HepG2 tox-1 -11%, ATXN2 expr inh -32%, S2 tox inactive and TGFb SMAD3 inh inconclusive.
Screening CC(C)C[C@H]1CN=C(Nc2ccccc2)N1CCc1cccc(F)c1 returned D3 ag -33, D3 antag -1, HepG2 tox-1 -26%, ATXN2 expr inh -31%, S2 tox inactive, TGFb SMAD3 inh 7.1µM*, TGFb CAGA inh 5.8µM*, HepG2 tox-2 inconclusive, CCL64 TGFb inh 13µM* and COP TGFb inh 54%.
